Source: PubChem BioAssay (NCATS)
Records with an inconclusive call do not appear. Activity calls are given as the source filed them. Calls come from the whole dose curve; as a rule, active = well fitted cell-killing curve with a large enough effect; inconclusive = small, poorly fitted or top-dose-only effect; inactive = no such curve, though single readings can be large or run the other way.

Experiment: qHTS of pediatric cancer cell lines to identify multiple opportunities for drug repurposing: Primary screen for MG 63 (6-TG R) cells (AID 1347105); note: nearly all actives have a fitted effect of over 50% in size
Conditions: MG 63 (6-TG R) viability, CellTiter-Glo, 48 h; series mostly up to 46 µM; activity change, negative = cytotoxic: at the top concentration
Method in brief: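 ATP-based luminescence (CellTiter-Glo) quantifies viability after a 48-hour exposure. Compounds are dosed across 8 or 11 final concentrations; DMSO and 2.3 µM bortezomib serve as controls.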
% is set by controls: 0 for no effect and ±100 for the full control effect; potency is the fitted concentration of half-maximal effect.

Row | Compound | activity change, negative = cytotoxic | Potency
1 | Nc1nc2ncc(CNc3ccc(C(=O)N[C@@H](CCC(=O)O)C(=O)O)cc3)nc2c(=O)[nH]1 | -0.151% (inactive) | –
2 | CC(C)NC[C@@H](O)COc1cccc2ccccc12 | -6.71% (inactive) | –
3 | CN1C(CCl)Nc2cc(Cl)c(S(N)(=O)=O)cc2S1(=O)=O (stereo not drawn) | -22.2% (inactive) | –
4 | Cc1ccnc(NS(=O)(=O)c2ccc(N)cc2)n1 | -2.28% (inactive) | –
5 | COc1cccc2c1C(=O)c1c(O)c3c(c(O)c1C2=O)C[C@@](O)(C(C)=O)C[C@@H]3O[C@H]1C[C@H](N)[C@H](O)[C@H](C)O1 | – | 4.22 µM (active)
6 | C[C@]12CCC(=O)C=C1[C@@H]1C[C@@H]1[C@H]1[C@@H]3[C@@H]4C[C@@H]4[C@@]4(CCC(=O)O4)[C@@]3(C)CC[C@@H]12 | -15.7% (inactive) | –
7 | CCOC(=O)OC(C)OC1=C(C(=O)Nc2ccccn2)N(C)S(=O)(=O)c2ccccc21 (stereo not drawn) | 2.04% (inactive) | –
8 | C[C@H]1[C@H](NC(=O)/C(=N/OC(C)(C)C(=O)O)c2csc(N)n2)C(=O)N1S(=O)(=O)O (stereo in doubt) | -15.3% (inactive) | –
9 | N[C@@H](CCC(=O)N[C@@H](CS)C(=O)NCC(=O)O)C(=O)O | -10.6% [at 16.1 µM] (inactive) | –
10 | C[C@]12CC[C@H]3[C@@H](CCC4=CC(=O)CC[C@@]43C)[C@@H]1CC[C@@H]2C(=O)CO | -1.09% (inactive) | –
11 | CC(O)C(=O)O (stereo not drawn) | 3.86% (inactive) | –
12 | Cc1ccc(C(=O)C(C)CN2CCCCC2)cc1 (stereo not drawn) | -16.7% (inactive) | –
13 | O=C(O)CNC(=O)c1ccccc1 | -6.71% (inactive) | –
14 | Cc1cc2c(cc1CC(=O)c1sccc1S(=O)(=O)Nc1onc(C)c1Cl)OCO2 | -0.317% (inactive) | –
15 | CCCCCC=CCC=CCCCCCCCC(=O)OCC | 18.4% (inactive) | –
16 | CC(C)N=C(N)/N=C(\N)Nc1ccc(Cl)cc1 | -26.9% (inactive) | –
17 | CC(O)(P(=O)(O)O)P(=O)(O)O | -12.8% (inactive) | –
18 | CC1(C)O[C@@H]2C[C@H]3[C@@H]4C[C@H](F)C5=CC(=O)C=C[C@]5(C)[C@H]4[C@@H](O)C[C@]3(C)[C@]2(C(=O)CO)O1 | -8.07% (inactive) | –
19 | CC(C)(CO)[C@@H](O)C(=O)NCCCO | -10.3% (inactive) | –

Row | Compound | activity change, negative = cytotoxic | Potency
20 | Cc1c(C)n(CCN(C)C)c2ccc(C(=O)OCCN(C)C)cc12 | -25.1% (inactive) | –
21 | CC1=C(C(=O)O)N2C(=O)[C@@H](NC(=O)[C@H](N)c3ccc(O)cc3)[C@H]2SC1 | 9.81% (inactive) | –
22 | CCN(CCCCOC(=O)c1ccc(OC)c(OC)c1)C(C)Cc1ccc(OC)cc1 (stereo not drawn) | -13.7% (inactive) | –
23 | CCCOC(C(=O)OC1CCN(C)CC1)(c1ccccc1)c1ccccc1 | -13.2% (inactive) | –
24 | NC(CS)C(=O)O (stereo not drawn) | 1.82% (inactive) | –
25 | CN(C(=O)CN(CCO)CC(=O)N(C)C(C)(C)Cc1ccccc1)C(C)(C)Cc1ccccc1 | -19.1% (inactive) | –
26 | NC[C@H]1O[C@H](O[C@H]2[C@H](O)[C@@H](O[C@H]3O[C@H](CO)[C@@H](O)[C@H](N)[C@H]3O)[C@H](N)C[C@@H]2N)[C@H](N)[C@@H](O)[C@@H]1O | 10.8% [at 16.1 µM] (inactive) | –
27 | CCOC(=O)/C=C(C)/C=C/C=C(C)/C=C/c1c(C)cc(OC)c(C)c1C | -22.2% (inactive) | –
28 | CCCCc1nc(Cl)c(CO)n1Cc1ccc(-c2ccccc2-c2nn[nH]n2)cc1 | 1.7% (inactive) | –
29 | CN(C)CC/C=C1/c2ccccc2COc2ccc(CC(=O)O)cc21 | -6.26% (inactive) | –
30 | COc1cc(N)c(Cl)cc1C(=O)NC1CCN(CCCOc2ccc(F)cc2)CC1OC (stereo not drawn) | -14.4% (inactive) | –
31 | C[C@@H](CN(C)C)CN1c2ccccc2Sc2ccccc21 | -25.5% (inactive) | –
32 | O=C1OC2(c3ccc(O)cc3Oc3cc(O)ccc32)c2ccccc21 | -25.2% (inactive) | –
33 | CN1CCC[C@@H]1c1cccnc1 | -18.9% (inactive) | –
34 | O=C(COc1ccc(Cl)cc1)N1CCN(Cc2ccc3c(c2)OCO3)CC1 | -11.1% (inactive) | –
35 | CCCC(=O)Nc1ccc(OCC(O)CNC(C)C)c(C(C)=O)c1 (stereo not drawn) | -15.6% (inactive) | –
36 | CN=C(NC#N)NCCSCc1csc(N=C(N)N)n1 | -23.5% (inactive) | –
37 | NC(=O)c1cc[n+](CC2=C(C(=O)[O-])N3C(=O)[C@@H](NC(=O)Cc4cccs4)[C@H]3SC2)cc1 | 13.1% (inactive) | –
38 | Cc1cc(O)c(C(C)C)cc1Cl | 0.16% (inactive) | –
